Experimental data published in PubChem BioAssay AID504465 (National Center for Advancing Translational Sciences (NCATS), 2011).
In all, about 2,100 compounds went through this assay and about 210 (10%) were called active. About 53% were inconclusive and are not listed. Calls come from the whole dose curve; as a rule, active = well fitted inhibition curve with a large enough effect; inconclusive = small, poorly fitted or top-dose-only effect, or effect the other way; inactive = no such curve, though single readings can be large or run the other way. The list shows a part of the results.

Assay: IN Cell qHTS Assay for Inhibitors of the mTORC1 Signaling Pathway in MEF (Tsc2-/-, p53-/-) Cells: Sytravon; note: nearly all actives have a fitted effect of over 60% in size;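 for activity, negative = inhibition: plate controls were DMSO wells for no effect and 7.5 nM rapamycin full pathway inhibition for full effect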
Settings: phospho-rpS6 immunofluorescence, 24 h; series mostly up to 38.3 µM; activity, negative = inhibition: at the top concentration
How it was run: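 Tsc2-/-, p53-/- MEFs (empty-vector) treated with compound 24 h at 37 degree Celsius, then fixed and stained for phospho-rpS6 Ser235/236 (Alexa-488) plus Hoechst. Reported as % positive cells, thresholds set against 7.5 nM rapamycin and DMSO wells.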
Potency is the fitted concentration of half-maximal effect.

Row | Structure (SMILES) | activity, negative = inhibition | Potency
1 | CCOC(=O)c1cc(-c2ccccc2)n(-c2cccc(C(=O)N(C)c3ccc(C)cc3)c2)c1C | 0% (inactive) | 
2 | O=C(NCc1ccccc1)c1nc(S(=O)(=O)Cc2ccccc2)ncc1Cl |  | 18.5 µM (active)
3 | O=C(Nc1ccc(Cl)cc1)c1cc(S(=O)(=O)N2CCCc3ccccc32)ccc1F | 6.25% (inactive) | 
4 | CCS(=O)(=O)c1ncc(Cl)c(C(=O)Nc2c(C(=O)Nc3cccc(C)c3)oc3ccccc23)n1 | -11.7% (inactive) | 
5 | CCC(C)NC(=O)CCCn1c(=O)c2cccn2c2ccccc21 (stereo not given) | -18.8% (inactive) | 
6 | Cc1cc(C)c2c(=O)c3c(oc2c1)C(=O)N(Cc1ccc(F)cc1)C3c1cccc(O)c1 (stereo not given) | -9.04% (inactive) | 
7 | Cc1ccc(NCc2cc3cc4c(cc3n(CC(=O)Nc3ccc(C)cc3)c2=O)OCCO4)cc1 |  | 4.65 µM (active)
8 | CC(C)c1nn2c(=O)cc(COC(=O)c3ccc(NC(=O)c4cccs4)cc3)nc2s1 | 0% (inactive) | 
9 | Cc1ccc(NC(=O)c2cc(S(=O)(=O)NCCC3=CCCCC3)ccc2F)cc1F | 6.25% (inactive) | 
10 | COC(=O)c1c(NC(=O)c2ccc(S(=O)(=O)N3CCC(C)CC3)cc2)sc2c1CCN(C)C2 | -13.9% (inactive) | 
11 | COc1ccc(CCN2C(=O)c3[nH]nc(-c4ccccc4O)c3C2c2ccccc2)cc1 (stereo not given) | -4.54% (inactive) | 
12 | O=C(Nc1ccc(C(F)(F)F)cc1)C1CCCN(S(=O)(=O)c2cccc3cccnc23)C1 (stereo not given) | -23.6% (inactive) | 
13 | O=S(=O)(c1ccccc1)n1nc(-c2ccc(Cl)cc2)nc1NCc1ccc(F)cc1 | 14.6% (inactive) | 
14 | Cc1cc(Cl)ccc1NC(=O)CN1C(=O)C(=O)c2ccccc21 |  | 2.07 µM (active)
15 | COc1ccccc1N1CCN(C(=O)c2nc(SC)ncc2Cl)CC1 | -10.7% (inactive) | 
16 | O=C(NCCCN1CCN(c2ccccc2F)CC1)c1nnc(Cc2ccc(Cl)cc2Cl)o1 | -19.5% (inactive) | 
17 | COc1ccc(N2CCN(CCCNC(=O)c3cc(Nc4ccccc4OC)nc4ccccc34)CC2)cc1 | 0% (inactive) | 
18 | CCOC(=O)c1cc(-c2ccc(C)cc2)n(CC(=O)Nc2ccccc2F)c1C |  | 14.7 µM (active)
19 | Cc1cccc(CN2CCC(CNc3ncnc4onc(-c5ccc(Cl)cc5)c34)CC2)c1 |  | 7.36 µM (active)
20 | COc1cccc(-c2cc(C(=O)Nc3ccn(Cc4ccc(C)cc4)n3)no2)c1 | 24.6% (inactive) | 
21 | CCN(CC)c1nc2ccccc2nc1C(=O)Nc1ccc(C(C)=O)cc1 | -4.22% (inactive) | 
22 | COc1ccc(-c2cc(C(=O)Nc3cccc(O)c3)on2)cc1OC | -6.34% (inactive) | 
23 | O=C(NCCc1csc(-c2cccnc2)n1)c1cccc(C(F)(F)F)c1 | -29.2% (inactive) | 
24 | COc1ccc(NC(=O)c2nc(S(=O)(=O)Cc3ccc(C)cc3)ncc2Cl)cc1 |  | 2.61 µM (active)

Row | Structure (SMILES) | activity, negative = inhibition | Potency
25 | CCOC(=O)c1c(C)oc2ncnc(Nc3cc(Cl)ccc3OC)c12 | -1.76% (inactive) | 
26 | COc1cccc(NC(=O)Nc2ccc3nc(N4CCN(C)CC4)cc(C)c3c2)c1 | 0% (inactive) | 
27 | COc1ccc(C2c3c(-c4ccccc4O)n[nH]c3C(=O)N2CCc2ccccc2)cc1 (stereo not given) | -21.4% (inactive) | 
28 | Cc1cc(=O)n(CC(=O)N2CCN(c3ccccc3F)CC2)c2c1c(C)nn2C | -5.56% (inactive) | 
29 | COc1ccc(C2(Nc3cccc(C(=O)O)c3C)C(=O)c3ccccc3C2=O)cc1 | -0.529% (inactive) | 
30 | Cc1ccc(CNC(=O)CCCCCn2c(=O)c3sccc3n(CC(=O)Nc3ccc(C)c(F)c3)c2=O)cc1 | -29.7% (inactive) | 
31 | CCCN1C(=O)C(Cc2nc3ccccc3c(=O)n2CC)c2cc(Br)ccc21 (stereo not given) | -26% (inactive) | 
32 | O=C(NCc1ccco1)C1CCN(C(=O)N2CCOc3ccc(Cl)cc32)CC1 | -11.2% (inactive) | 
33 | COc1ccc(OC)c(NC2=C(c3ccccc3)C(=O)c3ccccc32)c1 | -54.5% (inactive) | 
34 | CCCN1Cc2cccc(C(=O)Nc3ccc(OC)cc3OC)c2C1=O | 13.5% (inactive) | 
35 | CCN1CCc2c(sc(NC(=O)CSc3ccccc3)c2-c2nc3ccccc3s2)C1 | 0.735% (inactive) | 
36 | Cc1ccc(-n2ncc(C(=O)NCCCN3CCc4ccccc4C3)c2C2CCN(C(=O)OC(C)(C)C)CC2)cc1C |  | 20.7 µM (active)
37 | Cc1cccc(NC(c2ccccc2C)c2ccc3ccc(C)nc3c2O)n1 (stereo not given) | 4.5% (inactive) | 
38 | CC1=Nc2cc(C(=O)NC3CCCC3)ccc2Sc2ccc(C)cc21 | -15% (inactive) | 
39 | Cc1ccc(S(=O)(=O)c2nc(S(=O)(=O)c3ccccc3)sc2NCCCOC(C)C)cc1 | -4.2% (inactive) | 
40 | CCOC(=O)C1CCN(C(=O)CSc2c3c(nc4ccc(Cl)cc24)CCCC3)CC1 | -16.3% (inactive) | 
41 | COc1ccc(OCc2nc3c4c(-c5ccccc5)c(-c5ccccc5)oc4ncn3n2)cc1 |  | 4.14 µM (active)
42 | CC(C)CC(=O)Nc1cc(-c2ccccc2F)nn1-c1ccccc1 | 18% (inactive) | 
43 | Cc1nc2nncn2c(NCc2ccc(Cl)cc2)c1C | -6.25% (inactive) | 
44 | CC[C@@H](C)[C@@H](C(=O)Nc1ccc(C)cc1)N1Cc2ccccc2C1=O | -14.1% (inactive) | 
45 | Cc1cccc(NC(=O)c2nc(S(C)(=O)=O)ncc2Cl)c1 |  | 2.61 µM (active)
46 | COc1ccc(-n2cc(C(=O)N(CCN(C)C)Cc3ccccc3)c3ccccc3c2=O)cc1 | -28.9% (inactive) | 
47 | CN(C)CCNC(=O)c1ccc(-n2c(-c3ccccc3)cc3c2CCCCC3)cc1 | -13.6% (inactive) | 
48 | CCCC(=O)Nc1nnc(SCc2cc(=O)c3ccc(C)cc3[nH]2)s1 |  | 3.69 µM (active)

Row | Structure (SMILES) | activity, negative = inhibition | Potency
49 | CCOc1ccc(CNC(=O)C2CCN(S(=O)(=O)c3ccc4c(ccn4C)c3)CC2)cc1 | 0.0324% (inactive) | 
50 | CCS(=O)(=O)c1ncc(Cl)c(C(=O)NCc2ccccc2)n1 |  | 3.29 µM (active)
51 | CCc1ccc(CNC(=O)c2ccc(NC(=O)N3CCCCc4ccccc43)cc2)cc1 | -0.195% (inactive) | 
52 | Cc1ccc(Nc2nc(Nc3ccc(C)c(C)c3)nc(N3CCOCC3)n2)cc1C |  | 0.656 µM (active)
53 | CCc1ccc(C(=O)CC2(O)C(=O)N(Cc3ccc(C)cc3)c3ccccc32)cc1 (stereo not given) | -88.7% (inactive) | 
54 | CCS(=O)(=O)c1ncc(Cl)c(C(=O)N2CCN(c3ccc(OC)cc3)CC2)n1 |  | 4.65 µM (active)
55 | Cc1nc2scc(C)n2c(=O)c1S(=O)(=O)Nc1ccc(N2CCN(S(C)(=O)=O)CC2)cc1 | 25.4% (inactive) | 
56 | CC1=Nc2cc(C(=O)NC(C)C)ccc2Sc2ccc(C)cc21 | -21.1% (inactive) | 
57 | O=C(Nc1ccc(Br)cc1)c1ccc(F)c(S(=O)(=O)N2CCc3ccccc32)c1 | 6.25% (inactive) | 
58 | CCC(C)S(=O)(=O)c1oc(-c2cccs2)nc1S(=O)(=O)c1ccccc1 (stereo not given) |  | 1.47 µM (active)
59 | COc1ccc(Cl)cc1NC(=O)c1c(NCc2ccc(C)o2)sc2c1CCC(C)C2 (stereo not given) | 0% (inactive) | 
60 | Cc1ccc(-c2nc3ncccc3o2)cc1NC(=O)COc1ccc(C(C)C)cc1 | -20.9% (inactive) | 
61 | O=C(C1CCC(CNS(=O)(=O)c2ccc(Br)s2)CC1)N1CCN(c2ccccc2)CC1 (stereo not given) | 3.43% (inactive) | 
62 | C=CCc1cccc2cc(-c3nc4ccc(C)cc4[nH]3)c(=O)oc12 | -4.54% (inactive) | 
63 | CCCS(=O)(=O)N1CC(=O)N(c2ccccc2F)C(C)(C(=O)NC2CCCCCC2)C1 (stereo not given) | 1.49% (inactive) | 
64 | COc1ccc(Nc2cc(C(=O)NCCCN(C)Cc3ccccc3)c3ccccc3n2)cc1 | 0% (inactive) | 
65 | CCOc1ccc(CCNC(=O)c2cc3c(-c4ccccc4F)nn(C)c3s2)cc1 | 19.4% (inactive) | 
66 | Cc1cccc(Cn2c(CNC(=O)c3ccccc3)nc3ccccc32)c1 | -18.5% (inactive) | 
67 | Cc1ccc(CNCc2c(C(=O)O)n(Cc3ccc(C)cc3)c3cc(C)ccc23)cc1 | -13.3% (inactive) | 
68 | CC(C)c1ccc(S(=O)(=O)Nc2ccc3oc4c(c3c2)C(=O)CC(C)(C)C4)cc1 | -100% (inactive) | 
69 | O=C(NCC1CCN(Cc2cccc(Cl)c2)CC1)Nc1ccc(F)c(Cl)c1 | -100% (inactive) | 
70 | Cc1ccccc1Nc1c(-c2ccc(Cl)s2)nc2cccc(C)n12 | 15.5% (inactive) | 
71 | O=C(NCCc1ccccc1)c1ccc(Cn2c(SCc3ccccc3)nc3cccnc32)cc1 | -23.6% (inactive) | 
72 | CCCNC(=O)C1CCN(Cc2cc3ccccc3n2Cc2ccccc2)CC1 | -17.9% (inactive) | 

Row | Structure (SMILES) | activity, negative = inhibition | Potency
73 | COc1ccc(Cn2c(C(=O)O)c(CNCCc3ccco3)c3ccc(OC)cc32)cc1 | -26.7% (inactive) | 
74 | Cc1ccc(-c2cc(C(=O)N3CCN(c4ccccc4)CC3)c3ccccc3n2)cc1C | -15.7% (inactive) | 
75 | O=C(NCCSc1c(-c2ccc(F)cc2)[nH]c2ccccc12)c1ccc(S(=O)(=O)N2CCOCC2)cc1 | 4.61% (inactive) | 
76 | O=C1c2[nH]nc(-c3ccccc3O)c2C(c2ccc(Cl)cc2)N1CCc1ccccc1 (stereo not given) | -15.5% (inactive) | 
77 | Cc1ccc(-n2c(SCc3nc(-c4ccccc4C)no3)nnc2-c2ccncc2)cc1C | -7.02% (inactive) | 
78 | CC(Sc1nc2c([nH]c3ccccc32)c(=O)n1-c1ccccc1)c1ccccc1 (stereo not given) | -0.445% (inactive) | 
79 | CC(C)OCCCNC(=O)CCCN1C(=O)CCn2nc(-c3cccn3C)cc21 | -0.543% (inactive) | 
80 | CCc1ccc(NS(=O)(=O)c2ccc3[nH]c4c(c3c2)CCCCCC4)cc1 | -5.72% (inactive) | 
81 | COc1ccc(NC(=O)c2c(C)oc3ccc(O)c(CN4CCCCCC4)c23)cc1 | -14.3% (inactive) | 
82 | COc1ccc(NC(=O)c2ccco2)cc1NC(=O)COc1ccc(Cl)c(C)c1 | -24% (inactive) | 
83 | CC1CCCCN1S(=O)(=O)c1ccc(C(=O)Nc2sc3c(c2C(N)=O)CC(C)(C)NC3(C)C)cc1 (stereo not given) | 6.25% (inactive) | 
84 | COC(=O)c1sccc1S(=O)(=O)N(CC(=O)Nc1ccc(C)cc1)c1ccccc1 | 0.187% (inactive) | 
85 | CCCN1C(=O)CN(C2CCCCCC2)C(=O)C1c1ccc(OCC)c(OC)c1 (stereo not given) | 6.25% (inactive) | 
86 | CCCCc1ccc(NC(=O)c2ccc3c(c2)CCN3S(=O)(=O)c2ccccc2)cc1 | -20.3% (inactive) | 
87 | CCC1CCCCN1CCCNC(=O)c1c(C)oc2ncn(CC(C)C)c(=O)c12 (stereo not given) | -3.66% (inactive) | 
88 | Cc1cc(C)c2c(CC(=O)N(Cc3ccc(N(C)C)cc3)Cc3ccco3)coc2c1 |  | 6.56 µM (active)
89 | COc1ccc(NC2=C(c3ccc(C(F)(F)F)cc3)C(=O)c3ccccc32)cc1 | 16.1% (inactive) | 
90 | CCc1ccc(S(=O)(=O)c2nnn(-c3cccc(C)c3)c2N)cc1 | 2.14% (inactive) | 
91 | COC(=O)c1ccc([C@H]2Nc3ccc(S(=O)(=O)Nc4ccc(F)cc4)cc3[C@H]3C=CC[C@H]32)cc1 | -20.2% (inactive) | 
92 | CC1CCCN(CCCNC(=O)c2cc(Sc3ccc(F)cc3)nc3ccccc23)C1 (stereo not given) | 6.25% (inactive) | 
93 | COc1ccccc1Nc1cc(C(=O)NCCCN(C)C2CCCCC2)c2ccccc2n1 |  | 1.65 µM (active)
94 | O=C(Nc1ccc(C(F)(F)F)cc1)c1cc(S(=O)(=O)NC2CCCCC2)ccc1F | 6.25% (inactive) | 
95 | CCOc1cc(CNc2ccc(O)cc2)cc(Cl)c1OCc1ccccc1 | -100% (inactive) | 
